Shown are actives, neighbours in structure and some others; about 3.7% of the full set was active somewhere.
HTT aggregate: qHTS Multiplex Assay to Identify Dual Action Probes in a Cell Model of Huntington: Aggregate Formation (GFP); Potency, µM (titrated, usually from 46.1 µM), for inactives: at the highest dose activity change, negative = inhibition, usual class: inhibitors; PC12 HttQ103-GFP aggregates, Acumen cytometry, 40 h; 220,000 compounds, 1.1% hits; also: % is scaled to controls: 0 for no effect and ±100 for the full control effect; nearly all actives have a fitted effect of over 60% in size
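Huntingtin Q103 exon 1–GFP aggregates in induced PC12 cells (100 nM tebufenozide) were quantified by cytometry from lysates, with compounds dosed in titration.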
Tau ThT inhib: qHTS for Inhibitors of Tau Fibril Formation, Thioflavin T Binding | Microtubule-associated protein tau (Homo sapiens), P10636 | recombinant tau K18 P301L, heparin-induced fibrillization, ThT fluorescence | Potency, µM (series often up to 57.4 µM), inactives show at the highest dose activity, negative = inhibition, hits mostly inhibitors | 270,000 compounds, 2.1% hits | AID 1460, 2008; also: % is scaled to controls: 0 for no effect and ±100 for the full control effect; nearly all actives have a fitted effect of over 55% in size
Target sequence (P10636 561-689 P618L limits assumed): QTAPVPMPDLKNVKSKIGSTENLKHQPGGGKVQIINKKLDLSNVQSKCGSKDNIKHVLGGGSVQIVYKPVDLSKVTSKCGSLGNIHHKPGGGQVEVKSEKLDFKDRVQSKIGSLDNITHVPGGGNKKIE
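Recombinant human tau K18 fragment […] carrying P301L, 15 uM unlabeled plus 0.24 uM Alexa 594-labeled, was fibrillized with 20 uM heparin in 100 mM sodium acetate pH 7 for 6 hr at 37 C; 30 uM ThT fluorescence read after 1 hr.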
Tau FP inhib: qHTS for Inhibitors of Tau Fibril Formation, Fluorescence Polarization; Microtubule-associated protein tau (Homo sapiens), P10636; K18 P301L tau heparin fibrillization, Alexa594 FP, 6 h; Potency, µM (highest dose often 57.7 µM), inactives show top-dose activity, negative = inhibition, most hits filed as inhibitors; 280,000 compounds, 0.39% hits; AID 1468, 2008; also: % is scaled to controls: 0 for no effect and ±100 for the full control effect; nearly all actives have a fitted effect of over 55% in size
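Steps: dispense K18 P301L tau (15 uM plus 0.24 uM Alexa 594 tracer, final) in pH 7 sodium acetate; add compound; add heparin (20 uM final); incubate 6 hr, 37 C; add ThT (30 uM final); after 1 hr ambient, read FP.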
Tau fluor counter: Counterscreen qHTS for Inhibitors of Tau Fibril Formation, Fluorescence Polarization; tau K18 P301L Alexa594 fluorescence, heparin fibrillization; Potency, µM (highest dose often 57.7 µM), for the others: at the highest dose activity change, negative = decrease; 280,000 compounds, 0.93% hits; AID 1463, 2008; also: % is scaled to controls: 0 for no effect and ±100 for the full control effect; nearly all actives have a fitted effect of over 55% in size
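Human tau K18 P301L (15 uM unlabeled, 0.24 uM Alexa 594-labeled) in 100 mM sodium acetate pH 7 with 20 uM heparin, 6 hr at 37 C. ThT 30 uM added, 1 hr ambient; Alexa 594 FP and total fluorescence read at 555/632 nm.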
HTT ATP protect: qHTS Multiplex Assay to Identify Dual Action Probes in a Cell Model of Huntington: Cytoprotection (ATP). PC12 HTT-Q103 induced, cytoprotection, ATP luminescence, 40 h. 230,000 compounds, 0.14% hits. AID 1471, 2008. Potency, µM (top dose mostly 56.4 µM), inactives show cytoprotection (ATP increase), hits mostly activators; also: % of control where 0% means no effect; nearly all actives have a fitted effect of over 45% in size
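PC12 cells with ecdysone-inducible HTT exon 1 Q103-GFP, induced with 100 nM tebufenozide and co-treated with library compounds in a dose series (1536-well, 1500 cells/well). Cytoprotection read as ATP content by ATPlite luminescence.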
* marks the source's active call; other numbers are inactive results; ? = inconclusive; / = not tested or not shown; [ ] = another dose, or the depositor's remark. Calls follow the shape of the dose curve; as a rule, active = well fitted curve in the direction sought with a large enough effect; inconclusive = small, poorly fitted or top-dose-only effect, or another doubt; inactive = no such curve, though single readings can be large; an effect the other way counts as inactive or inconclusive. Potency is read from the fitted curve at half-maximal effect.

SMILES	HTT aggregate	Tau ThT inhib	Tau FP inhib	Tau fluor counter	HTT ATP protect
N#CC1=C(N)NC(SCc2ccc(Br)cc2)=C(C#N)C12CCCCC2	?	-19%	-12%	10µM*[quencher]	17%[10 µM]
Cc1ccc2nc(SCC(=O)Nc3ccc(F)c([N+](=O)[O-])c3)[nH]c2c1	-2%	?	-9%	28µM*[quencher]	3%[10 µM]
C=CCN1c2ccccc2[C@]23C[C@@H](C(=O)OC)N(C(=O)COCc4ccccc4)C2=NC(C(=O)OC)=C(C(=O)OC)[C@H]13	/	-4%[11.5 µM]	-8%[11.6 µM]	-5%[11.6 µM]	-17%[10 µM]
CC1CCCC(C)N1C(=O)c1cccc2c1-c1ccccc1/C2=N/O (stereo unspecified)	7.9µM*	-7%	-5%	-18%	6%[1.9 µM]
O=C1Nc2ccccc2/C1=N/N=C/c1ccc(-c2ccc([N+](=O)[O-])cc2)o1	2%	2.8µM*	3%	-28%	/
c1cc2cn[nH]c2cc1NC1CCCCCC1	-24%	28µM*	?	?	-7%
O=C(CCCCCn1c(=O)c2sccc2n(CC(=O)Nc2ccccc2F)c1=O)NCc1ccc2c(c1)OCO2	/	3%	-3%	-21%	/
O=C1c2ccccc2C(=O)N1C[C@]1(C(=O)O)NCCS1(=O)=O	/	/	/	/	-4%[10 µM]
CC[C@](N)(C(=O)O)C(C)C	/	/	/	/	29%[10 µM]
COc1cc(OC)c(C2CC(=O)N3CN(c4ccccc4C)CSC3=C2C#N)cc1OC (stereo unspecified)	24%	28µM*	32µM*	-24%	3%[10 µM]
O=C(N/N=C/c1cc(Br)ccc1O)C(=O)Nc1ccccc1OC(F)(F)C(F)F	8.9µM*	-14%	-7%	-15%	-46%
CCOc1cc(C2CC(=O)N3CN(C4CCCCC4)CSC3=C2C#N)ccc1O (stereo unspecified)	0%	14µM*	?	-26%	-10%
COC(=O)c1sccc1OCc1cccc(OC)c1	15%	-10%	-3%	-8%	2%
CCOC(=O)c1sc(NC(=O)CSc2nc3ccccc3s2)c(C(=O)OCC)c1C	-3%	0%	-3%	-1%	6%[10 µM]
N[C@@H]1C=CC=C(C(=O)O)C1	/	/	/	/	4%[1.9 µM]
CCCc1ccc(OC(=O)c2ccc(O)cc2Cl)cc1	-10%	?	28µM*	?	-16%
COC(=O)CN1C(=S)N(c2ccc(OC)cc2)C(=O)/C1=C/c1ccc(N2CCOCC2)cc1	?	?	13%	-28%	-37%
COc1ccc(NC(=O)N2CCc3nc(COc4ccccc4)c4c(c3C2)CO[C@@H](C)C4)cc1	/	?	8%[11.6 µM]	-19%[11.6 µM]	-7%[10 µM]
O=C(N/N=C\c1ccc([N+](=O)[O-])s1)c1cncc(Br)c1	?	14µM*	13%	?	-26%[10 µM]
Cc1ccc(C)n1-c1cccc(C(=O)O)c1	-2%	?	?	-13%	13%[1.9 µM]
COc1ccc(CNc2oc(-c3cccc4ccccc34)nc2C#N)cc1	-21%	-17%	-7%	8.9µM*[quencher]	34%[10 µM]
CC(NCc1ccc(F)cc1)C(=O)NC1CCCCC1 (stereo unspecified)	-11%[9.22 µM]	32µM*	-20%	-21%	-26%[10 µM]
COc1ccc(N(Cc2cc3cccc(C)c3[nH]c2=O)C(=O)c2cccc(Cl)c2)cc1	/	?	-14%	-29%	/
CO[C@@H]1COC(=O)C/C=C\[C@@H](C)[C@H](OC)COC(=O)[C@H](COCc2ccccc2)NC(=O)C/C=C\[C@H]1C	/	-7%[11.5 µM]	?	-7%[11.6 µM]	3.2µM*
CC(C)Oc1ccc(CNS(=O)(=O)c2ccc3c(c2)C(C)(C)C(=O)N3C)cc1	/	-1%	-12%	-11%	/
SMILES	HTT aggregate	Tau ThT inhib	Tau FP inhib	Tau fluor counter	HTT ATP protect
O=c1c(O)cccc2cc(O)c(O)c(O)c12	9%[9.22 µM]	3.2µM*	11µM*	2.5µM*[quencher]	16%[10 µM]
CC(=O)N(Cc1ccc(F)cc1)C1=C(NCCc2ccccc2)C(=O)c2ccccc2C1=O	7.1µM*	28µM*	?	?	-157%
COc1ccc(-c2nc(C#N)c(NCCc3ccccc3)o2)cc1OC	-10%	?	?	16µM*[quencher]	-77%[0.074 µM]
C/C=C/C1=Cc2ccccc2C(CC(=O)OC)N1C(=O)OC (stereo unspecified)	/	3%[11.5 µM]	2%[11.6 µM]	2%[11.6 µM]	-21%[10 µM]
CCOc1ccc(/C=C2\SC(=S)N(CCC(=O)O)C2=O)cc1	30%[9.22 µM]	?	3%	-1%	6%[10 µM]
Cc1cc(-c2ccc(S(=O)(=O)Nc3ccccc3F)s2)on1	/	-4%	3%	-6%	/
O=C(NCc1ccccc1)c1c[nH]c2ccc(S(=O)(=O)Nc3ccc4c(c3)OCCO4)cc2c1=O	-15%	-10%	?	10µM*[quencher]	-29%
NC(=O)c1cc2ccncc2c2ccccc12	2.5µM*	/	2%	-4%	-2%[10 µM]
CC(C)(C)c1ccc(NC(=O)COC(=O)c2ccc(NS(=O)(=O)c3ccc(F)c(F)c3)cc2)cc1	-20%	3%	28µM*	?	4%[10 µM]
O=C1CC(=O)N(CCc2ccccc2)C(=O)N1CCc1ccccc1	0.4µM*	28µM*	?	-26%	-9%[0.074 µM]
NC(=O)CC(NC(=O)Cc1ccc(Cl)cc1)c1ccc(NCc2ccccc2)c([N+](=O)[O-])c1 (stereo unspecified)	0%[9.22 µM]	-1%	-2%	8%	10%[10 µM]
O=C(CCC1N=C2c3ccccc3N=C(SCc3ccc(Cl)cc3)N2C1=O)N1CCN(c2ccccc2)CC1 (stereo unspecified)	/	?	-6%	-10%	/
O=C(O)CCSCc1ccccc1	/	/	/	/	6%[10 µM]
Cc1ccc(/C=C/C(=O)Nc2ccncc2)o1	2%	?	-8%	4%	27%[0.074 µM]
Cc1csc(NC(=O)CSc2nsc(SCC(=O)Nc3nc(C)cs3)c2C#N)n1	8%	4µM*	-12%	10µM*[quencher]	-48%
O=C(CN1C(=O)COc2ccc(S(=O)(=O)N3CCCCCC3)cc21)Nc1cccc(Cl)c1	/	-2%	?	?	/
Cc1ccc(Nc2nc(-c3sc(NC(=O)c4ccco4)nc3C)cs2)cc1	-10%	4µM*	12%	?	-27%[10 µM]
Cc1ccc(-c2csc(N/N=C/c3ccco3)n2)cc1	23%	14µM*	2%	?	-15%
CC(C)(CO[C@H]1C[C@H]2CC[C@@]1(C)C2(C)C)[N+](=O)[O-]	/	/	/	/	7%[10 µM]
CCN(CC)CCCNC(=O)c1nn(C)c2c1CSc1ccccc1-2	/	?	?	25µM*[quencher]	/
C(=N\N(Cc1ccccc1)c1ccccc1)/c1cccnc1	-30%	?	2%	-26%	-50%
COc1ccc2[nH]c(O)c(N=NC(=O)Cc3cccs3)c2c1	-18%[9.22 µM]	16µM*	14%	?	-6%[10 µM]
O=C1NC(=S)S/C1=C/c1ccc(N2CCOCC2)o1	-31%	-3%	11%	-9%	/
Cc1cc(C)cc(-n2cnc3cc(C(=O)NC4CCCCCC4)ccc32)c1	/	-15%	9%	-10%	/
Oc1oc(-c2ccccc2)nc1C=NCc1ccccc1	12%[9.22 µM]	-13%	0%	?	-15%

Assay outcomes (PubChem BioAssay)
